From the supplement of paper PMC10849652
About 7,900 targets were measured; listed, in parts, are those with a hit and a random draw of the rest. About 0.6% of all pairs of compound and target were hits.

Experiments:
Assay in all cases: log2 fold change, soluble protein after heating vs DMSO (PISA); higher = thermal stabilisation; K562 cells, 10 uM, 30 min; active = over 0.2 and 3.5 SD of the protein, either way, in both replicates (recomputed)
[1] = compound: NC(=O)Nc1cc(-c2cccc(F)c2)sc1C(=O)N[C@H]1CCCNC1
Outline: (§1)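 K562 cells at 2×10^6 cells/mL were given 10 μM compound for 30 min. Aliquots then went through 3 min of heating across 48°C-58°C, were pooled, and were extracted in PBS with 0.5% NP-40 at 4°C, and the supernatant after 21,000xg for 90 min was quantified by TMTpro 16plex LC-MS/MS with channel sums equalised. Thermal stability relative to control samples, from duplicates, is given as log2 fold change.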

[2] = compound: NC(=O)c1cnc(N[C@@H]2CCCC[C@@H]2N)nc1Nc1cccc(-n2nccn2)c1
Outline: as §1

[3] = compound: NC1(c2ccc(-c3nc4ccn5c(=O)[nH]nc5c4cc3-c3ccccc3)cc2)CCC1
Outline: as §1

[4] = compound: NCC(=O)Nc1ccc(-n2nc(C(F)(F)F)cc2-c2ccc3c(ccc4ccccc43)c2)cc1
Outline: as §1

entinostat = compound: Nc1ccccc1NC(=O)c1ccc(CNC(=O)OCc2cccnc2)cc1 [entinostat]
Outline: as §1

vorinostat = compound: O=C(CCCCCCC(=O)Nc1ccccc1)NO [vorinostat]
Outline: as §1

citarinostat = compound: O=C(CCCCCCNC(=O)c1cnc(N(c2ccccc2)c2ccccc2Cl)nc1)NO [citarinostat]
Outline: as §1

silmitasertib = compound: O=C(O)c1ccc2c(c1)nc(Nc1cccc(Cl)c1)c1ccncc12 [silmitasertib]
Outline: as §1

[5] = compound: O=C1NC(=O)C(c2cnc3ccccn23)=C1c1cn2c3c(cc(F)cc13)CN(C(=O)N1CCCCC1)CC2
Outline: as §1

[6] = compound: c1cc(OCCN2CCCCC2)cc(-c2n[nH]c3ccc(-c4nnc[nH]4)cc23)c1
Outline: as §1

entospletinib = compound: c1cn2cc(-c3ccc4cn[nH]c4c3)nc(Nc3ccc(N4CCOCC4)cc3)c2n1 [entospletinib]
Outline: as §1

Measured: log2 fold change

PMM2 (UniProt O15305)
inactive: [1] 0.022 | [2] 0.01 | [3] 0.016 | [4] -0.024 | entinostat -0.004 | vorinostat 0.007 | citarinostat 0.024 | silmitasertib -0.001 | [5] -0.05 | [6] -0.02 | entospletinib -0.194

PEX13 (UniProt Q92968)
inactive: [1] -0.03 | [2] -0.086 | [3] -0.101 | [4] -0.034 | entinostat -0.051 | vorinostat -0.195 | citarinostat 0.023 | silmitasertib 0.025 | [5] 0.026 | [6] -0.015 | entospletinib 0.012

PMPCB (UniProt O75439)
inactive: [1] -0.03 | [2] 0.024 | [3] -0.02 | [4] 0.023 | entinostat -0.043 | vorinostat -0.009 | citarinostat 0.037 | silmitasertib -0.103 | [5] -0.012 | [6] 0.023 | entospletinib -0.043

PFAS (UniProt O15067)
Chain of UniProt O15067 (O15067 whole entry, looked up): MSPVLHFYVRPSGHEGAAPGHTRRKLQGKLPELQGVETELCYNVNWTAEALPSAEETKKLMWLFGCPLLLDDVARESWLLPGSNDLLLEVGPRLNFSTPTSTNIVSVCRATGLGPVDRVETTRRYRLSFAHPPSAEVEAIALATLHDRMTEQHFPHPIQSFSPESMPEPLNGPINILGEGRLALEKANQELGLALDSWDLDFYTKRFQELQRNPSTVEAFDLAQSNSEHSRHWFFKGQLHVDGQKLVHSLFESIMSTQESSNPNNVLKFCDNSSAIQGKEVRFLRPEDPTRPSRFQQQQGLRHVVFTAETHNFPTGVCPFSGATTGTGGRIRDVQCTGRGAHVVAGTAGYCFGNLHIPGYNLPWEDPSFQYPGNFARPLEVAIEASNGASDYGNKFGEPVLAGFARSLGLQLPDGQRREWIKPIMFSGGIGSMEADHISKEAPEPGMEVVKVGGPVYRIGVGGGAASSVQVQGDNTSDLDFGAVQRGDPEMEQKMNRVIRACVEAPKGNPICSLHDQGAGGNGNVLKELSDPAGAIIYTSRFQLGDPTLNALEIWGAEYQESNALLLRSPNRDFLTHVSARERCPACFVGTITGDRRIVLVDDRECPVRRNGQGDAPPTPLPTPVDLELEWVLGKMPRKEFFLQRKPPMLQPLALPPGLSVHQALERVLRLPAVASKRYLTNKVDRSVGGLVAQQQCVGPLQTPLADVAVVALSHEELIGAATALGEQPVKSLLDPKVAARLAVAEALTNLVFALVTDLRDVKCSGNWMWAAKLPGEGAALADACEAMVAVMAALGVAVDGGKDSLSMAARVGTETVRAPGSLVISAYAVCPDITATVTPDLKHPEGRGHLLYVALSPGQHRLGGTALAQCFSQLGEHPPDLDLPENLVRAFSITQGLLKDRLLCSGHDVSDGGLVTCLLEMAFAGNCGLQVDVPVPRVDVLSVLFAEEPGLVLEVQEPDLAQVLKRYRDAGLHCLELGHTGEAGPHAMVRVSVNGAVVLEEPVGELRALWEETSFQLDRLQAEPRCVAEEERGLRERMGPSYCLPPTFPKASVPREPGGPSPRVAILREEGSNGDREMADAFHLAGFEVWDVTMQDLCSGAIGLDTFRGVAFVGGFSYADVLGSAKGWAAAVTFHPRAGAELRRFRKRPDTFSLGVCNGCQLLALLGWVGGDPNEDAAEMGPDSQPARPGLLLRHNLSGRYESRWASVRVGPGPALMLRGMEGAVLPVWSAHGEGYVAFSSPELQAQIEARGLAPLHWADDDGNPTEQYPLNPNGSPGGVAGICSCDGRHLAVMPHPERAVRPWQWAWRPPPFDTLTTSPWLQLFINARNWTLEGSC
active: entospletinib -0.399
inactive: [1] 0.06 | [2] -0.075 | [3] -0.012 | [4] -0.054 | entinostat 0.134 | vorinostat 0.042 | citarinostat 0.049 | silmitasertib -0.119 | [5] -0.052 | [6] 0.142

PRPF38A (UniProt Q8NAV1)
inactive: [1] -0.039 | [2] -0.015 | [3] -0.105 | [4] -0.006 | entinostat 0.004 | vorinostat 0.002 | citarinostat 0.152 | silmitasertib -0.212 | [5] 0.095 | [6] -0.122 | entospletinib 0.036

PDCD6 (UniProt O75340)
Chain of UniProt O75340 (O75340 whole entry, looked up): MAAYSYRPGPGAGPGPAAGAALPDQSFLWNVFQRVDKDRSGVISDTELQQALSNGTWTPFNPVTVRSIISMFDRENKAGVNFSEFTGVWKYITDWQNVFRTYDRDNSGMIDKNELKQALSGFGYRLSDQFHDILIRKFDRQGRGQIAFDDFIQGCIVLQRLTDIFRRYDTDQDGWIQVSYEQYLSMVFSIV
inactive: [1] -0.066 | [2] -0.08 | [3] 0.117 | [4] -0.106 | entinostat 0.081 | vorinostat 0.028 | citarinostat 0.064 | silmitasertib -0.022 | [5] -0.096 | [6] -0.024 | entospletinib 0.024

PEF1 (UniProt Q9UBV8)
inactive: [1] -0.029 | [2] -0.026 | [3] -0.219 | [4] -0.036 | entinostat 0.128 | vorinostat 0.01 | citarinostat 0.045 | silmitasertib 0.028 | [5] -0.103 | [6] -0.02 | entospletinib 0.023

PI4K2B (UniProt Q8TCG2)
active: [2] 0.704
inactive: [1] 0.092 | [3] -0.08 | [4] -0.069 | entinostat 0.066 | vorinostat -0.021 | citarinostat 0.075 | silmitasertib 0.051 | [6] 0.111 | entospletinib -0.005

QRICH1 (UniProt Q2TAL8)
inactive: [1] -0.043 | [2] -0.119 | [3] -0.137 | [4] -0.093 | entinostat 0.168 | citarinostat 0.11 | silmitasertib 0.047 | [5] -0.276 | [6] 0.027 | entospletinib -0.054

PDIK1L (UniProt Q8N165)
active: [1] 0.566
inactive: [2] -0.025 | [3] -0.075 | [4] -0.225 | entinostat -0.094 | citarinostat 0.016 | silmitasertib 0.035 | [5] 0.019 | [6] -0.162 | entospletinib 0.06

PTDSS1 (UniProt P48651)
inactive: [1] 0.043 | [2] -0.045 | [3] 0.022 | [4] -0.007 | entinostat -0.058 | vorinostat 0.199 | citarinostat -0.051 | silmitasertib 0.091 | [5] 0.184 | [6] -0.06 | entospletinib 0.147

PNPLA4 (UniProt P41247)
inactive: [1] 0 | [2] -0.118 | [3] -0.357 | [4] 0.131 | entinostat -0.093 | citarinostat 0.602 | silmitasertib 0.012 | [6] -0.071 | entospletinib 0.003

PPP2R5E (UniProt Q16537)
inactive: [1] 0.015 | [2] -0.039 | [3] -0.078 | [4] -0.09 | entinostat -0.021 | vorinostat 0.118 | citarinostat 0.058 | silmitasertib -0.014 | [5] -0.016 | [6] 0.163 | entospletinib -0.078

POLR3D (UniProt P05423)
active: [2] 1.51
inactive: [1] -0.061 | [3] -0.115 | [4] -0.028 | entinostat 0.03 | vorinostat 0.158 | silmitasertib 0.078 | [5] 0.032

POLR2C (UniProt P19387)
inactive: [1] -0.046 | [2] -0.026 | [3] -0.131 | [4] -0.196 | entinostat -0.031 | citarinostat 0.017 | silmitasertib 0.118 | [5] -0.023 | [6] -0.195 | entospletinib 0.138

PHKA1 (UniProt P46020)
Chain of UniProt P46020 (P46020 whole entry, looked up): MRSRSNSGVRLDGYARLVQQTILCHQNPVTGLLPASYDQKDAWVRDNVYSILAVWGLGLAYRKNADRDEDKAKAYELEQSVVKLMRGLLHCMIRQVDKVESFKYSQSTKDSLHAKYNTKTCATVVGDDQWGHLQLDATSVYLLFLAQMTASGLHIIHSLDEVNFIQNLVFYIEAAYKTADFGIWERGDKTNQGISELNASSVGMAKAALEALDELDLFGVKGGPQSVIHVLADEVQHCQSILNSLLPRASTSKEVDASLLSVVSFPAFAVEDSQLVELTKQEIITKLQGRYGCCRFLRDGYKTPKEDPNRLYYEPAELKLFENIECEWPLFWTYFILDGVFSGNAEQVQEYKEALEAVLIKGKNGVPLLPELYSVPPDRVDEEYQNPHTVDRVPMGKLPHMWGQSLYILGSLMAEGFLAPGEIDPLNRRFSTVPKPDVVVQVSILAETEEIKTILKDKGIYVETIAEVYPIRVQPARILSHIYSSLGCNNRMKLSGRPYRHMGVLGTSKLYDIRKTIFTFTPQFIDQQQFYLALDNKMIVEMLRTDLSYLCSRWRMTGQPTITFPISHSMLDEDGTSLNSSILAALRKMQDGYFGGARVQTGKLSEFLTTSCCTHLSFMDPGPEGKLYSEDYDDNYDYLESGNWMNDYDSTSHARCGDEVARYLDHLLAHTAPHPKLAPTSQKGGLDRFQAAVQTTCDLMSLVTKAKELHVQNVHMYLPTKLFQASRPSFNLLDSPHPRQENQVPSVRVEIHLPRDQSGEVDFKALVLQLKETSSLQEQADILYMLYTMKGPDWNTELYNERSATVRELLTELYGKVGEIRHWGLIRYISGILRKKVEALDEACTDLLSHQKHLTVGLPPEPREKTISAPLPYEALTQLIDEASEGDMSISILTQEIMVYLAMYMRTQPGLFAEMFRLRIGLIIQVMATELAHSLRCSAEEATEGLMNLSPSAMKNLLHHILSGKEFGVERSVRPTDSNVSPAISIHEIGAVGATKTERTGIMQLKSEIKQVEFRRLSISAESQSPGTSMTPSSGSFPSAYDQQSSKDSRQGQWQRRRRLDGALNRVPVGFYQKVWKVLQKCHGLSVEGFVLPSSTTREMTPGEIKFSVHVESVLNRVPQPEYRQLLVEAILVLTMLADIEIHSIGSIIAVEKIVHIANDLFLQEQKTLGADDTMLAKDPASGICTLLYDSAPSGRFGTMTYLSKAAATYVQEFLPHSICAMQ
inactive: [1] 0.03 | [2] 0.046 | [3] -0.202 | entinostat -0.005 | vorinostat 0.013 | citarinostat 0.128 | silmitasertib 0.004 | [5] 0.027 | [6] -0.068 | entospletinib 0.063

PCTP (UniProt Q9UKL6)
inactive: [1] -0.078 | [2] -0.07 | [3] -0.023 | [4] -0.092 | entinostat 0.065 | vorinostat -0.051 | citarinostat 0.003 | silmitasertib 0.043 | [5] -0.061 | [6] 0.363 | entospletinib -0.072

PCBP2 (UniProt F8VRH0)
inactive: [1] 0.187 | [2] -0.017 | [3] -0.175 | [4] 0.013 | entinostat 0.051 | vorinostat 0.247 | citarinostat 0.006 | silmitasertib -0.105 | [5] 0.144 | [6] -0.01 | entospletinib -0.004

PLD3 (UniProt Q8IV08)
inactive: [1] 0.008 | [2] -0.005 | [3] -0.177 | [4] -0.051 | entinostat 0.009 | vorinostat 0.022 | citarinostat 0.034 | silmitasertib 0.006 | [5] 0.024 | [6] 0.067 | entospletinib -0.01

POGZ (UniProt Q7Z3K3)
Chain of UniProt Q7Z3K3 (Q7Z3K3 whole entry, looked up): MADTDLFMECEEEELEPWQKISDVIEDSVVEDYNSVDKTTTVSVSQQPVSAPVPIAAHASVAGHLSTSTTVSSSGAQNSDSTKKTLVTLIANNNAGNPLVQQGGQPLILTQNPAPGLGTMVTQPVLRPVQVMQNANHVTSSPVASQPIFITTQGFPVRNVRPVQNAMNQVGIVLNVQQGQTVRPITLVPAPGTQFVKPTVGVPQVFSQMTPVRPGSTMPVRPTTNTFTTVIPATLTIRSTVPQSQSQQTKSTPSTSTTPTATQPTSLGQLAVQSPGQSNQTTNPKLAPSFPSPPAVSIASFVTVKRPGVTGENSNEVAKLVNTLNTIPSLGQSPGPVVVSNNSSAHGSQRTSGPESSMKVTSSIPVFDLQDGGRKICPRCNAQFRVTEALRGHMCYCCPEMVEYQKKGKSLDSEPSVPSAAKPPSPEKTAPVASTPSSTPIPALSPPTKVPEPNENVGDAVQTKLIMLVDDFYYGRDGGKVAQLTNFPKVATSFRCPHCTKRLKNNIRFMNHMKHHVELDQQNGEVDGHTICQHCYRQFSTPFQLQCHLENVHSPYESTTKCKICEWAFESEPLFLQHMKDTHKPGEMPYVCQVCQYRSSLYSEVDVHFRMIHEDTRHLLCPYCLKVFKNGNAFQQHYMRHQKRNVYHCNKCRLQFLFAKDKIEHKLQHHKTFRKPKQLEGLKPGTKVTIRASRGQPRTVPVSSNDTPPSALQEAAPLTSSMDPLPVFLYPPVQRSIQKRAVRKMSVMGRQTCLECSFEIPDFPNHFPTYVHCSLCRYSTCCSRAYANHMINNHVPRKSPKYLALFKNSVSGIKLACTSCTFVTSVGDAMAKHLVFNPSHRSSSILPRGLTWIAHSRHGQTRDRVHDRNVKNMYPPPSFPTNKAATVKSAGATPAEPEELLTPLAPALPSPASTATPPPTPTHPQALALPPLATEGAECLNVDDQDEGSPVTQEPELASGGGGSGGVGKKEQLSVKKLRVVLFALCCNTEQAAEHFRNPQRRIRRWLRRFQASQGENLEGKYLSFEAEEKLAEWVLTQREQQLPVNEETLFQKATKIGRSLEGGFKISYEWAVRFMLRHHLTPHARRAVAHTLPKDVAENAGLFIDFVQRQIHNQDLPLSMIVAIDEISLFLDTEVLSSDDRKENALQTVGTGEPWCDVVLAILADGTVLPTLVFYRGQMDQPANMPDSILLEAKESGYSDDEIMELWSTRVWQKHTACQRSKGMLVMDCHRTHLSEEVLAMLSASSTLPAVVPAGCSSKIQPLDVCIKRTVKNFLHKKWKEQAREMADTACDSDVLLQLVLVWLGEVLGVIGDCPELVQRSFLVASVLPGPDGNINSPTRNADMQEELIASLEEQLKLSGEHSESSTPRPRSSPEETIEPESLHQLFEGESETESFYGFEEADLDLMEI
active: [6] -0.483
inactive: [1] 0.009 | [2] 0.167 | [4] -0.028 | entinostat -0.031 | vorinostat -0.186 | citarinostat -0.206 | [5] -0.114 | entospletinib 0.101

PTGES3 (UniProt Q15185)
inactive: [1] -0.043 | [2] -0.006 | [3] -0.123 | [4] 0.017 | entinostat 0.075 | vorinostat 0.002 | citarinostat 0.111 | silmitasertib -0.002 | [5] -0.142 | [6] 0.054 | entospletinib -0.005

PMVK (UniProt Q15126)
inactive: [1] -0.04 | [2] -0.001 | [3] -0.114 | [4] 0.29 | entinostat -0.08 | vorinostat -0.134 | silmitasertib 0.065 | [5] 0.048

PPIL1 (UniProt Q9Y3C6)
inactive: [1] -0.054 | [2] 0.059 | [3] 0.008 | [4] -0.074 | entinostat -0.001 | vorinostat -0.013 | citarinostat 0.015 | silmitasertib 0.075 | [5] 0.001 | [6] -0.051 | entospletinib 0.052

PBX2 (UniProt P40425)
inactive: [1] 0.089 | [2] -0.016 | [3] -0.203 | [4] -0.065 | entinostat 0.058 | vorinostat 0.196 | silmitasertib 0.003 | [5] -0.168

PRKD2 isoform 3 (UniProt Q9BZL6)
Chain of UniProt Q9BZL6 (Q9BZL6 whole entry, looked up): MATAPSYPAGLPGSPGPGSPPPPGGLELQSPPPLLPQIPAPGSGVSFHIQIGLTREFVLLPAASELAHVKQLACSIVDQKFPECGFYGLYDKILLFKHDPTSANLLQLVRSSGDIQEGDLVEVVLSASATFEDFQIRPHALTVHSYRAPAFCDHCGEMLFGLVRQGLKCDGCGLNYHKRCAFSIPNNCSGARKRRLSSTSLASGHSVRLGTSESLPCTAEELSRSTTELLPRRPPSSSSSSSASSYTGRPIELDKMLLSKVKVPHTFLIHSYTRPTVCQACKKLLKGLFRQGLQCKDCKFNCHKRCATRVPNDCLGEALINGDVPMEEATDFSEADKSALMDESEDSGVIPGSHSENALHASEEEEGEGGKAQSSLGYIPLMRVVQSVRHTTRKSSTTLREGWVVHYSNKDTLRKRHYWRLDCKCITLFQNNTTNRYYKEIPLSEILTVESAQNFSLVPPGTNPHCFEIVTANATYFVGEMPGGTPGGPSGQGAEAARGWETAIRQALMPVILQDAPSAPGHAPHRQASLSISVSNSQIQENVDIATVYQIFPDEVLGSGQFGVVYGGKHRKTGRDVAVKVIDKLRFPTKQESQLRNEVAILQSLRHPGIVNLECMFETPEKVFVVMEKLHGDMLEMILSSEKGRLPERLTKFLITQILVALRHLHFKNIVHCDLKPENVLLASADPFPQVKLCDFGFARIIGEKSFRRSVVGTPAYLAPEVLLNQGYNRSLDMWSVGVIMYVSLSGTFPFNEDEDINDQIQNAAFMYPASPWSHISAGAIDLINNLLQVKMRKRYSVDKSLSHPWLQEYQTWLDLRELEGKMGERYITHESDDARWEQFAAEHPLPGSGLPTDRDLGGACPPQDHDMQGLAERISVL
inactive: [2] -0.217 | [3] -0.074 | [4] 0 | entinostat 0.331 | vorinostat 0.186 | silmitasertib 0.047 | [5] -0.014
active: [1] -0.515

PMM1 (UniProt Q92871)
inactive: [1] 0.005 | [2] 0.006 | [3] -0.01 | [4] 0.002 | entinostat -0.021 | vorinostat 0.113 | citarinostat 0.034 | silmitasertib -0.005 | [5] 0.004 | [6] -0.012
active: entospletinib -0.415

PPIL4 (UniProt Q8WUA2)
inactive: [1] -0.021 | [2] -0.085 | [3] 0.002 | [4] -0.071 | entinostat 0.011 | vorinostat 0.016 | citarinostat 0.033 | silmitasertib -0.005 | [5] -0.005 | [6] -0.1 | entospletinib 0.035
